Test [1] can be described thus: qHTS assay for small molecule agonists of the p53 signaling pathway (AID 651631; calls by dose curve; further: nearly all actives have a fitted effect of over 15% in size). An outline of the steps:
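Beta-lactamase reporter activity under p53 response elements was quantified in HCT-116 cells by FRET fluorescence, following 16 h incubation with test compounds at 37 °C and 2 h substrate development at room temperature.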
Background: qHTS replaces the single test concentration by a dilution series.

Test [2] is described as follows: qHTS assay for small molecules that induce genotoxicity in human embryonic kidney cells expressing luciferase-tagged ATAD5 (AID 651632). Further: nearly all actives have a fitted effect of over 15% in size. Further: potency means the concentration at half of the fitted maximal effect. An outline of the steps:
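Concentration-response screen for ATAD5 upregulation in HEK293T luciferase reporter cells; 16 hr treatment at 37C, then luminescence after 30 min with Amplite at room temperature.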

Test [3] is described as follows: qHTS assay for small molecule agonists of the p53 signaling pathway - cell viability (AID 651633; calls by dose curve;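 further: p53RE-bla HCT reporter cells with a stable beta-lactamase p53 reporter; series mostly up to about 83 µM; nearly all actives have a fitted effect of over 30% in size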). Summed up: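 p53RE-bla cells, seeded at 4,000 per well and rested 5 h at 37 C/5% CO2, received compounds in DMSO for 16 h at 37 C. CellTiter-Glo was then added, and luminescence was read after 30 min at room temperature to gauge cytotoxicity.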
Test [4] can be described thus: qHTS assay for small molecules that induce genotoxicity in human embryonic kidney cells expressing luciferase-tagged ATAD5 - cell viability (AID 651634; calls by dose curve; further: nearly all actives have a fitted effect of over 25% in size; further: potency means the concentration at half of the fitted maximal effect). An outline of the steps: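 15.5 hr compound or vehicle exposure of HEK293T cells expressing luciferase-tagged ATAD5 at 37C; live-cell protease activity is read by fluorescence after 30 min of CellTiter-Fluor.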
Test [5] in a line: qHTS assay for small molecule disruptors of the mitochondrial membrane potential - cell viability (AID 720634; calls by dose curve;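 further: human HepG2 liver cancer cells; series mostly up to about 83 µM; nearly all actives have a fitted effect of over 20% in size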). Summed up:
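In this qHTS format, HepG2 cells plated overnight were pinned with compound, incubated 1 hr, and assayed for ATP luminescence with CellTiter-Glo after m-MPI dye addition.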

A short description of test [6]: qHTS assay to test for compound auto fluorescence at 535 nm (green) in HepG2 cells (AID 720675).
Test [7] is described as follows: qHTS assay to test for compound auto fluorescence at 460 nm (blue) in HEK293 cells (AID 720678). An outline of the steps:
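Measured: blue fluorescence (Ex 405/Em 460 nm) of compound-treated HEK293 cells, incubated overnight at 37C with 5% CO2 and scaled to triamterene equivalents.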

Test [8] in a line: qHTS assay to test for compound auto fluorescence at 590 nm (red) in HEK293 cells (AID 720679). An outline of the steps:
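Using HEK293 cells at 2,000 per well, the screen added 23 nL of each compound after cell attachment and incubated overnight (37C, 5% CO2). The plate reader then captured red-label fluorescence, Ex/Em 540/590nm.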

A short description of test [9]: qHTS assay to test for compound auto fluorescence at 590 nm (red) in HepG2 cells (AID 720674). Summed up: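 Intrinsic compound fluorescence in the red window (Ex/Em 540/590 nm) is measured in attached HepG2 cells exposed for 1 hr, DMSO vehicle as baseline, benchmarked to Rose Bengal sodium.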
Test [10] in a line: qHTS assay for small molecule disruptors of the mitochondrial membrane potential (AID 720635). Further: potency means the concentration at half of the fitted maximal effect. Summed up: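 HepG2 cells (2,000/well) attached overnight at 37C, then took compound for 1 hr at 37C, 5% CO2. Mito-MPS dye was added for 30 min; fluorescence was read at 490/535 nm (monomers) and 540/590 nm (aggregates).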

Values without a mark were called inactive. Inconclusive results are not listed. The source made the active and inactive calls. Unless noted, the call rests on the fitted dose curve; in most records, active means well fitted curve in the direction sought with a large enough effect in the repeat runs; inconclusive means weak or mixed curves; inactive means no such curve, though single readings can be large; an effect the other way counts as inactive or inconclusive.

This is an account of results in PubChem BioAssay (Tox21).
On the % scale 0 is the no-effect control and ±100 the full control effect.

As to `CCCCCCCCCCCCCCCCBr`, the Potency result in [1], in [2], in test [3], in test [4] and in test [5] was “inactive” throughout. Moreover, the fluorescence, % of fluorescein control in test [6] was 0.118% [at 18.6 µM]. Moreover, in [7], the fluorescence, % of triamterene is -0.0281% [at 18.6 µM]. The fluorescence, % of fluorescent control in [8] is -0.108% [at 18.6 µM].

As for `CCn1cc(C(=O)O)c(=O)c2cc(F)c(N3CCNCC3)nc21`, the Potency entry in test [1], in test [2], in [3], in test [4] and in [5] was “inactive” each time. Further, the fluorescence, relative to Rose Bengal in [9] was 0.819% [at 18.6 µM]. Also, in test [6], the fluorescence, % of fluorescein control is -0.0415% [at 18.6 µM]. In test [7], the fluorescence, % of triamterene is -0.37% [at 18.6 µM]. In addition, the fluorescence, % of fluorescent control in [8] is -0.616% [at 18.6 µM].

Regarding `CCOC(=O)c1ccccc1C`, the Potency result in [1], in [2], in test [3], in test [4], in [5] and in test [7] was “inactive” each time. Further, the call in [9], in test [6] and in test [8] was inactive.

As for `O=C(NCCCN1CCOCC1)c1ccc(Cl)cc1`, the Potency result in test [1], in test [2], in [3], in test [4], in [5] and in test [7] was “inactive” throughout. The call in test [9], in [6] and in test [8] was inactive.

Take `CNCCCC1c2ccccc2C=Cc2ccccc21`: the Potency result in test [1], in test [2], in test [3], in test [4] and in test [5] was “inactive” throughout. In addition, in test [9], the fluorescence, relative to Rose Bengal is -0.202% [at 18.6 µM]. Moreover, in [6], the fluorescence, % of fluorescein control is -0.0324% [at 18.6 µM]. For the same compound, the fluorescence, % of triamterene in [7] is 0.0209% [at 18.6 µM]. For the same compound, the fluorescence, % of fluorescent control in [8] was -0.279% [at 18.6 µM].

In the case of `Cc1cc(O)c2c(O)c3c(O)cccc3cc2c1`, the Potency entry in [1], in test [2], in test [3], in test [4] and in test [7] was “inactive” throughout. Further, in test [10], the Potency is 18.8 µM (active). Further, the result in [9], in [6] and in [8] was inactive.

Turning to `CCCCN(CCCC)CCCOC(=O)c1ccc(N)cc1`, the Potency result in [1], in test [2], in test [3], in [4] and in test [5] was “inactive” throughout. Also, the fluorescence, relative to Rose Bengal in [9] was -0.556% [at 18.6 µM]. Moreover, the fluorescence, % of fluorescein control in [6] was 0.038% [at 18.6 µM]. In test [7], the fluorescence, % of triamterene is -0.0222% [at 18.6 µM]. Further, the fluorescence, % of fluorescent control in test [8] is 0.141% [at 18.6 µM].

As for `C=C(C)C(=O)OCCOC(=O)CC(C)=O`, the Potency entry in test [1], in [2], in test [3], in [4], in test [10] and in test [7] was “inactive” in each case. For the same compound, the outcome in test [9], in test [6] and in test [8] was inactive.

For the compound `CO[C@H]1C=CO[C@@]2(C)Oc3c(C)c(O)c4c(O)c(c5c(c4c3C2=O)=NC2(CCN(CC(C)C)CC2)N=5)NC(=O)/C(C)=C\C=C/[C@H](C)[C@H](O)[C@@H](C)[C@@H](O)[C@@H](C)[C@H](OC(C)=O)[C@@H]1C`, the Potency result in test [1], in test [2], in test [3], in [5] and in [7] was “inactive” each time. For the same compound, the Potency in test [4] was 53.3 µM (active). The result in [9], in [6] and in [8] was inactive.

On to `Nc1ccc(S(=O)(=O)O)cc1`, for which the Potency result in test [1], in [2], in test [3], in test [4], in [5] and in test [7] was “inactive” in each case. Also, the call in test [9], in test [6] and in [8] was inactive.

As for `CCCCCCCCCCCC[N+](C)(C)CC(=O)[O-]`, the Potency entry in [1], in test [2], in [3], in [4], in test [5] and in test [10] was “inactive” each time. In test [7], the Potency result is “inactive”. For the same compound, the compound was called inactive in [6] and in test [8].

For the compound `CCN(CC)CCNC(=O)c1ccc(NC(C)=O)cc1`, the Potency result in test [1], in test [2], in [3], in test [4], in test [10] and in test [7] was “inactive” in each case. Also, the compound was called inactive in test [9], in test [6] and in test [8].

Turning to `CN1CCN(CCCN2c3ccccc3Sc3ccc(S(=O)(=O)N(C)C)cc32)CC1`, the Potency result in test [1], in test [2], in test [3], in test [4] and in test [5] was “inactive” throughout. The fluorescence, relative to Rose Bengal in test [9] is -0.708% [at 18.6 µM]. For the same compound, in [6], the fluorescence, % of fluorescein control was -0.102% [at 18.6 µM]. Besides, in test [7], the fluorescence, % of triamterene was 0.42% [at 18.6 µM]. For the same compound, in [8], the fluorescence, % of fluorescent control was 0.005% [at 18.6 µM].

As for `CC(=O)Nc1ccc(N)cc1`, the Potency entry in test [1], in [2], in test [3], in [4], in test [10] and in test [7] was “inactive” each time. In addition, the result in test [9], in test [6] and in test [8] was inactive.

Consider `CC1(C)O[C@@H]2C[C@H]3[C@@H]4CCC5=CC(=O)C=C[C@]5(C)[C@H]4[C@@H](O)C[C@]3(C)[C@]2(C(=O)CO)O1`, for which the Potency entry in test [1], in test [3], in test [4], in test [5] and in test [7] was “inactive” each time. Also, the Potency in test [2] is 0.0119 µM (active). Moreover, the compound was classed as inactive in [9], in test [6] and in test [8].

For `C=CC(C)(O)CCCC(C)CCCC(C)CCCC(C)C` (configuration not stated), the Potency entry in test [1], in test [2], in [3], in test [4], in test [5] and in test [7] was “inactive” in each case. The outcome in test [6] and in [8] was inactive.

In the case of `O=C(O)c1snc(Cl)c1Cl`, the Potency entry in [1], in test [2], in [3], in test [4], in test [5] and in test [7] was “inactive” throughout. Moreover, the call in [9], in [6] and in test [8] was inactive.

As for `O=C(O)c1cccnc1C(=O)O`, the Potency entry in test [1], in test [2], in test [3], in test [4], in test [5] and in test [7] was “inactive” throughout. The call in test [9], in [6] and in test [8] was inactive.

Turning to `CCCCCCOC(=O)C(C)C`, the Potency result in [1], in test [2], in [3], in [4], in test [5] and in test [10] was “inactive” throughout. Also, the Potency entry in test [7] is “inactive”. The compound was called inactive in [6] and in test [8].

On to `CC1(C)C2=CCCC(C)(C)[C@]23CC[C@H]1C3`, for which the Potency result in [1], in [2], in test [3], in [4], in test [10] and in test [7] was “inactive” each time. Further, the call in [9] and in test [6] was inactive.

Turning to `CC(C)OCC1CO1` (configuration not stated), the Potency result in test [1], in test [2], in test [3], in test [4], in test [5] and in test [7] was “inactive” each time. Further, the outcome in test [9], in test [6] and in test [8] was inactive.

For the compound `C=CCCCCCCCCCCCCCCCC`, the activation in [1] is -3.57% [at 8.3 µM]; in test [2] it was 2.36% [at 8.08 µM]. Further, the activity change, negative = cytotoxicity in test [3] is 16.1% [at 8.08 µM]; in test [5], 11.3% [at 8.08 µM]. Besides, the activity, negative = cytotoxicity in [4] was 7.59% [at 8.08 µM]. The fluorescence, % of fluorescein control in [6] is -0.0078% [at 3.72 µM]. Besides, in test [7], the fluorescence, % of triamterene is 0.18% [at 3.72 µM]. For the same compound, in test [8], the fluorescence, % of fluorescent control was 0.277% [at 3.72 µM].

For `CN1C(=O)CC(C)(c2ccccc2)C1=O` (configuration not stated), the Potency result in test [1], in test [2], in [3], in test [4], in [10] and in [7] was “inactive” throughout. The outcome in test [9], in test [6] and in [8] was inactive.

For `CC1CC(=O)NN=C1c1ccc(NCC(C)(C)NCC(O)COc2cc(Cl)ccc2C#N)cc1` (configuration not stated), the Potency entry in test [1], in test [2], in test [3], in test [4], in test [5] and in test [7] was “inactive” each time. Moreover, the outcome in test [9], in test [6] and in [8] was inactive.
